Sampled rows, rich in hits. Any-hit rate of the full collection: about 28%.
CYP2C9 inh: blocks human cytochrome P450 2C9. P11712. CYP2C9 Supersomes, luciferin-H conversion, luminescence. hit rate 20% among 96,000. inhibition, % at 5 µM;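 active means blocking of liver enzyme CYP2C9 beyond about 50% at 5 µM, limit read from the data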
Target sequence (P11712 whole entry, looked up): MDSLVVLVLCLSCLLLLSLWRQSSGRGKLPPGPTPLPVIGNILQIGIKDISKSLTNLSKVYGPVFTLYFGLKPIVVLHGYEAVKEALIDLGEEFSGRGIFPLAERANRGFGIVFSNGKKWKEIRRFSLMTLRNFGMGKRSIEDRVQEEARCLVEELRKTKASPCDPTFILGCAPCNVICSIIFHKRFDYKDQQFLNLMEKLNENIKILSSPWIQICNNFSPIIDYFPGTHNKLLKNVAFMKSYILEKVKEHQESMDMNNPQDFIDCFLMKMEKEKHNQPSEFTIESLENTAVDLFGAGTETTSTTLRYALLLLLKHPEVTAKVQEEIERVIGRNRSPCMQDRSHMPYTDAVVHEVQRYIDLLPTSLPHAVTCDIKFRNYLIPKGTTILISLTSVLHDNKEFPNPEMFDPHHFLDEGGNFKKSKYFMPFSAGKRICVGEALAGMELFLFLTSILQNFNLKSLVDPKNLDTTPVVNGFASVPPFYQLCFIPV
PLK1 kinase inh: inhibitors of human PLK1 kinase; recombinant PLK1 kinase, TR-FRET peptide phosphorylation; P53350; inhibition, % at 10 µM; hit rate 0.53% among 97,000;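 active means inhibition of 50% or more in the single-concentration screen; inactive means inhibition below 50%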
CYP2C19 inhib: inhibitors of human CYP2C19; CYP2C19 Supersomes, luciferin-H EGE luminescence, 30 min; inhibition, % at 5 µM; hit rate 21% among 96,000; AID 778;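 active means CYP2C19 inhibition above a set limit at 5 µM in the primary screen, cut at about 50% in these data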
CYP2C9 act: activators of human CYP2C9; AID 1024; P11712; recombinant CYP2C9, luciferin-H conversion, luminescence; active compounds read high; factor 1 = untreated enzyme, 0 = blocked; hit rate 1.4% among 96,000; activation factor at 5 µM;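 active means activation factor of 2 or more for CYP2C9 at a 5 µM dose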
Plk1 PBD FP: inhibitors of human Plk1 polo box domain binding. hit rate 0.13% among 97,000. Plk1 PBD phosphopeptide binding, fluorescence polarization. P53350. inhibition, %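 (tested at about 20 µM)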; in the data active means inhibition above about 34%, passing the limit was not always enough
CYP2C19 act: activators of human cytochrome P450 2C19; P33261; recombinant CYP2C19, luciferin-H EGE luminescence; active compounds read high; 0 = fully inhibited enzyme, 1 = untreated enzyme; activation factor at 5 µM; 96,000 tested, under 10 active; AID 1025;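 active means activation factor of at least 2 at 5 µM in the primary screen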
Of the large screens only hits and unclear results are named; the others gave an inactive call; ! = not confirmed by another sample.

COc1ccc2nc(CC(C)(C)CC(=O)O)c[n+]([O-])c2c1	none
CC1(C)CNC(=O)C=C(c2ccccc2)C1	none
N#CC1=C(N)OC2=C(C(=O)CCC2)C1c1ccccc1 (stereo not given)	none
CCc1c(C(=O)Nc2ncn(Cc3cccc(C)c3)n2)csc1C	none (no result: CYP2C9 inh, CYP2C19 inhib, CYP2C9 act, CYP2C19 act)
CC(=O)c1c(C)[nH]c(C(=O)CSc2nc3ccccc3c(=O)n2CCCN2CCOCC2)c1C	CYP2C9 inh 66, CYP2C19 inhib 69
N#C/C(=N\O)c1nc(-c2ccccc2)cs1	CYP2C9 inh 62.5!
COc1ccccc1NC(=O)Cn1c(=O)oc2ccccc21	none
CC(C)CCNC(=O)C(c1cccs1)N(CC1CCCO1)C(=O)Cn1nnc2ccccc21 (stereo not given)	none
CCCS(=O)(=O)c1c(S(=O)(=O)CCC)c2c(N)cccn2c1C(=O)c1ccc(F)cc1	CYP2C9 inh 68, CYP2C19 inhib 66
COc1cc(C(=O)NCc2nnc(SCC(=O)N3CCc4ccccc43)o2)cc(OC)c1OC	CYP2C9 inh 79, CYP2C19 inhib 64
Cc1occc1C(=O)N1CCN(Cc2ccccc2)CC1	CYP2C19 inhib 90
CCn1c2ccccc2c2cc(NC(=O)COC(=O)Cc3cn4ccsc4n3)ccc21	CYP2C19 inhib 90
COc1cc2nc(CN(C)Cc3nc4ccccc4c(=O)[nH]3)[nH]c(=O)c2cc1OC	none
CCOc1ccccc1C(=O)NC1CC2CCCC(C1)N2Cc1nnnn1Cc1ccco1 (stereo not given)	CYP2C9 inh 98, CYP2C19 inhib 88
CCOC(=O)NC(Nc1nc2ccccc2s1)(C(=O)OCC)C(F)(F)F (stereo not given)	CYP2C9 inh 82.9, CYP2C19 inhib 93.3
CCOc1ccc(NC2CCN(C(C)=O)CC2)cc1	none
O=C(CCNS(=O)(=O)c1cccc2nsnc12)NC1CCCc2ccccc21 (stereo not given)	none (no result: PLK1 kinase inh, Plk1 PBD FP)
CC1=C(C#N)C2C(/C1=N/O)C2(C)C (stereo not given)	none
CCOc1cc(CNn2cnnc2)ccc1OCC(=O)NC1CCCCC1	CYP2C9 inh 65
CNc1oc(-c2ccc(OCc3ccccc3)cc2)nc1C#N	CYP2C9 act 2.2
CCCn1nnnc1NC(=O)c1cccs1	none
Cc1ccc(S(=O)(=O)N2CCCCC2)cc1C(=O)Nc1ncn[nH]1	CYP2C9 act 2 (no result: PLK1 kinase inh, Plk1 PBD FP)
Cc1cc(C)n(C(=O)CCNC(=O)c2ccccc2Br)n1	CYP2C9 act 2.1
COc1ccc(CC(=O)NC2CCN(CC(=O)Nc3ccc4c(c3)OCCO4)CC2)cc1OC	none
Cc1ccc(CNC(=O)CSCC(=O)O)cc1	none
Cc1cc(=O)[nH]c(SCC(=O)Nc2ccc(S(=O)(=O)N3CCCCC3)cc2)n1	CYP2C9 inh 80
COc1ccc(CNC(=O)C(C)OC(=O)c2cccn2C)cc1 (stereo not given)	CYP2C19 inhib 78.1 (no result: PLK1 kinase inh, Plk1 PBD FP)
COc1cccc(-n2c(SCC(=O)Nc3cc(C)on3)nc3ccccc3c2=O)c1	none
Cc1cc(C(F)(F)F)nn1CC(=O)NNC(=S)Nc1cccc(Cl)c1	none
CC(C)c1ccc(C2C3=C(CC(C)(C)CC3=O)NC3=C2C(=O)c2ccccc23)cc1 (stereo not given)	none
CC(C)(C)n1nnnc1C(c1cccnc1)N(Cc1ccccc1)Cc1ccco1 (stereo not given)	CYP2C9 inh 72.9
O=C(NCc1ccc2c(c1)OCO2)C(c1ccco1)N(C(=O)c1csnn1)c1ccccc1 (stereo not given)	CYP2C19 inhib 74.7
O=C(O)C1CCN(C(=O)c2ccc(Cl)cc2)CC1	none
CCN(Cc1cc2ccccc2[nH]c1=O)C(=O)C(C)C	none
CCOC(=O)c1nn(-c2ccccc2F)c(C)c1C(C)=O	CYP2C19 inhib 98
O=C(CN(CCc1ccccc1)C(=O)CNS(=O)(=O)c1ccc(F)cc1)NCc1ccco1	CYP2C19 inhib 72.8
Cc1nc(NCc2ccc3c(c2)OCO3)c2oc3ccccc3c2n1	none (no result: CYP2C9 inh, CYP2C19 inhib, CYP2C9 act, CYP2C19 act)
COc1ccc(CCNc2oc(COc3ccccc3)nc2C#N)cc1	CYP2C9 inh 70
COc1ccc(N2CCN(C(=S)Nc3cc(C)cc(C)c3)CC2)cc1	none
C=CCc1c(C)nc(C)nc1N/N=C/c1ccc(N(C)C)cc1	none
COc1cccc(-c2nc(CSCC(=O)N3CCc4ccccc43)c(C)o2)c1	none
CSc1nncc(=O)[nH]1	none
CCOC(=O)C1CCN(c2ncnc3c2oc2ccc(Cl)cc23)CC1	CYP2C9 inh 53, CYP2C19 inhib 80
O=C(O)c1ccccc1NCN1C(=O)C2CC=C(Cl)CC2C1=O (stereo not given)	none
c1ccc(Oc2cccc(CN3CCOCC3)c2)cc1	CYP2C19 inhib 77
Fc1c(F)c(F)c(CSc2nc3ccccc3[nH]2)c(F)c1F	none
O=C1CCCC2=C1C(c1ccccc1)C1=C(CCCC1=O)O2	none (no result: PLK1 kinase inh, Plk1 PBD FP)
CSc1nnc(-c2ccccc2N=Cc2c(C)[nH]n(-c3ccc4ccccc4c3)c2=O)c(=O)[nH]1	none
CCOc1ccc(-n2c(SCC)nc3c(c2=O)SCC3)cc1	none (no result: PLK1 kinase inh, Plk1 PBD FP)
CCOC(=O)N1CCN(S(=O)(=O)c2cccc3cccnc23)CC1	CYP2C19 inhib 91, CYP2C9 act 3.3
CCOc1ccc(S(=O)(=O)N(CCO)CCO)cc1-c1nc2c(C(C)(C)C)nn(C)c2c(=O)[nH]1	CYP2C9 inh 59
CC(C)(C)SCCNS(=O)(=O)c1ccccc1	none
Cc1ccc(-n2c(C)cc(C)c(C#N)c2=O)cc1Cl	none
COc1ccccc1CNc1ncnc2nc[nH]c12	none (no result: PLK1 kinase inh, Plk1 PBD FP)
CC(OC(=O)c1cccs1)C(=O)NCc1ccc2c(c1)OCO2 (stereo not given)	CYP2C9 inh 67.4
CNS(=O)(=O)c1cccc2cccnc12	none
COc1ccc(CCNc2ncnc3[nH]ncc23)cc1OC	none
Cn1cc(SCC(=O)Nc2nccs2)c2ccccc21	CYP2C19 inhib 64.4
COc1cccc(NC(=O)CC2COc3ccccc3O2)c1 (stereo not given)	none
COc1ccc(/C(N)=N/OC(=O)CSc2ccccc2)cc1OC	none
O=S(=O)(c1ccc(Cl)cc1)N1CCN(c2ccc(N3CCOCC3)nn2)CC1	none (no result: PLK1 kinase inh, Plk1 PBD FP)
O=C(O)c1ccccc1NCc1ccncc1	CYP2C9 inh 75.5
COC(=O)CSc1nnnn1-c1cccc2ccccc12	CYP2C9 act 3.2
Cc1ccc(CNC(=O)c2ccc(NS(=O)(=O)c3c(C)noc3C)cc2)cc1	CYP2C9 inh 69.8
O=C(c1ccc(=O)[nH]c1)N(Cc1ccco1)C1(C(=O)NC2CCCC2)CCCCC1	none
CCOC(=O)c1cnc(-c2cccc(OC)c2)[nH]c1=O	none
CCC(=O)c1ccc(OCCSc2ncccn2)cc1	none
COc1ccc(C(=O)Nc2ccc(-c3ccc(C)o3)cc2)cc1S(=O)(=O)N1CCOCC1	none
COC(=O)COc1cccc(NS(=O)(=O)c2ccc(NC(C)=O)cc2)c1	none
O=c1c2cc(Br)ccc2[nH]c(=S)n1Cc1cccnc1	none
COCCNC(=O)CSc1nc2ccccc2c(=O)n1-c1cccc(OC)c1	CYP2C9 inh 65, CYP2C19 inhib 82
CN1C(=S)SC(C)(C)C1(C)NO (stereo not given)	none
